PubChem BioAssay AID1572 (National Center for Advancing Translational Sciences (NCATS), 2009)
Results filed as inconclusive are left out. Values without a mark were called inactive. Calls follow the shape of the dose curve; as a rule, active = well fitted curve in either direction with a large enough effect; inconclusive = small, poorly fitted or top-dose-only effect; inactive = flat fitted curve, though single readings scatter.

Assay: Total Fluorescence Confirmation Counterscreen for Inhibitors of the Interaction of Thyroid Hormone Receptor and Steroid Receptor Coregulator 2
Details: Texas Red total fluorescence, TRbeta/SRC2 FP artifact counterscreen; series mostly up to 92.2 µM; total fluorescence change, both ways: at the top concentration
Summary of the method: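 Flags fluorescent or light-absorbing compounds: after 5 hr at ambient temperature, 0.6 uM TRbeta LBD plus 20 nM SRC2 Texas Red (1uM T3, 5% DMSO) read at 555/632 nm; TF = S + 2P from parallel and perpendicular channels.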

Row | Structure (SMILES) | total fluorescence change, both ways
1 | CCC(NC(=O)Nc1ccc(O)cc1)(C(F)(F)F)C(F)(F)F | 8.48%
2 | O=C(O)/C=C/C(=O)Nc1ccc(SC(F)(F)C(F)(F)C(F)(F)F)cc1 | 6.28%
3 | CCC(CNc1cc(OC)cc2cccnc12)NC1CCCCC1 (stereo not given) | 26.9%
4 | CCCCOc1ccc(C(=O)CCN2CCOCC2)cc1 | 8.29%
5 | Cc1[nH][nH]c(=O)c1C(c1ccc(-c2ccccc2C(=O)O)o1)c1c(C)[nH][nH]c1=O | -3.55%
6 | CC1=NN(Cc2ccccc2)C(=O)C1 | 4.8%
7 | COn1c2c(c3c4nonc4ccc31)CCCC2 | 5.67%
8 | O=c1[nH]c(Nc2ccccc2)cc2ccccc12 | 5.66%
9 | Cc1ccc(-c2nc(S(=O)(=O)c3ccc(F)cc3)c(SCC(=O)NCC3CCCO3)o2)cc1 (stereo not given) | -10.4%
10 | Nc1cnccc1C(=O)O | 11.1%
11 | CS(=O)(=O)c1ccc(C(=O)OCC(=O)NC(=O)C2CCCCC2)cc1[N+](=O)[O-] | -3.18%
12 | CCOC(=O)c1cnc2nc(NCc3ccc(OC)c(OC)c3)[nH]n2c1=O | 6.28%
13 | N/C(Cc1cccc2ccccc12)=N\OC(=O)c1cccs1 | 29.5%
14 | CC(=O)NC1N=C(C)N(c2ccccc2)C1=O (stereo not given) | 9.72%
15 | CN(CCO)c1nc(N)c2c(N)nc3c(c2c1C#N)CC(=O)N3C1CCCC1 | -1.92%
16 | Nc1cc(-c2ccccc2)c[nH]c1=O | -2.47%
17 | CN1c2ccccc2C(C)(C)C12C=Nc1c(cc(N3CCOCC3)c3ccccc13)O2 (stereo not given) | 2.92%
18 | O=C(O)[C@H]1CN(CCCP(=O)(O)O)CCN1 | -7.22% [at 184 µM]
19 | COc1ccc(C(=O)Oc2ccc(C(c3c(C)[nH][nH]c3=O)c3c(C)[nH][nH]c3=O)cc2OC)cc1 | 6.44% [at 184 µM]
20 | Cc1nc2c3cc(F)ccc3n(Cc3ccccc3F)c2s1 | 0.375%
21 | COc1cc(NC(C)CCCN)c2ncccc2c1 (stereo not given) | 2.44% [at 184 µM]
22 | CCCCOc1ccc(C(=O)CCN2CCCCC2)cc1 | 6.86%
23 | CN1N=C(C(C)(C)C)CC1=O | 1.82%
24 | Cc1cccc(Cn2c(C(=O)OC(C)C)cc3c2ccn3C)c1 | 2.46%
25 | COc1ccc2ccc3c(c2c1)N=CC1(O3)N(C)c2ccccc2C1(C)C (stereo not given) | 2.19%
